# From PubChem BioAssay (Tox21)
# Results filed as inconclusive are left out. Active and inactive are the calls of the source. Calls follow the shape of the dose curve; as a rule, active = well fitted inhibition curve with a large enough effect in the repeat runs; inconclusive = weak or mixed curves, or effect the other way; inactive = no such curve, though single readings can be large or run the other way.
# Target: Nuclear receptor subfamily 1 group I member 3 (Homo sapiens) (UniProt Q14994)
# Assay: qHTS assay to identify small molecule antagonists of the constitutive androstane receptor (CAR) signaling pathway (AID 1224838);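 also: HepG2 cells stably expressing hCAR with CYP2B6 luciferase reporter stimulated by CITCO; nearly all actives have a fitted effect of over 40% in size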
# Conditions: HepG2-CYP2B6-hCAR luciferase, CITCO-stimulated, 24 h; series mostly up to 92.4 µM; activity, negative = inhibition: at the top concentration
# Excerpt: U.S. Tox21 Program National Center for Advancing Translational Sciences [NCATS] NIH Chemical Genomics Center [NCGC] U.S. Environmental Protection Agency [EPA] National Institutes of Environmental Health Sciences [NIEHS] National Toxicology Program [NTP] U.S. Food and Drug Administration [FDA] Tox21 Assay Overview: The constitutive androstane receptor (CAR) is a nuclear receptor which regulates multiple drug metabolizing enzymes (DMEs) and transporters. Activating CAR will generally increase the transcription and subsequent translation of CYP2B6 and CYP3A4. These two DMEs represent about 50% of the drug metabolizing potential in the body. When CAR is deactivated, the metabolizing potential in the body will decrease, subsequently increasing the toxicity in the body or lowering the therapeutic potential of a pro-drug. Recently, there have also been studies performed indicating CARs role in energy metabolism and cancer therapy. Therefore, inhibiting CARs activity could have a potential effect on diabetes and cancer. Identifying environmental toxins and compounds which modulate CAR, through the use of the Tox21 10K compound collection, will be an important step in determining the toxicity and potential therapeutic effects these factors will have on the human body.
# Tox21 Assay Protocol Summary: A double-stable (hCAR and CYP2B6-2.2kb) transfected cell line, derived from human hepatoma (HepG2) cells, was utilized for the duration of the quantitative high-throughput screens. The HepG2-CYP2B6-hCAR cells suspended in DMEM culture medium supplemented with 10% FBS, 5 ug/mL blasticidin, 0.5 mg/mL geneticin, 100 U/mL penicillin and 100 ug/mL streptomycin were dispensed at 2500 cells/4 uL/well in 1536-well white solid bottom plates using a Multidrop Combi. After the assay plates were incubated at 37 C/5% CO2 for 4 hrs, 23 nL of compounds at 15 concentrations (from 5-48 columns) or positive control (from 1 to 4 columns) were transferred to the assay plates using a Pintool station. One uL of CITCO, was added using a Flying Reagent Dispenser to generate a final concentration of 50 nM CITCO inside each well. After a 24 hr incubation period at 37 C/5% CO2, four uL of ONE-Glo reagent was added into the assay plates using a Flying Reagent Dispenser. After a 30 min incubation period at room temperature, the luminescence intensity in the assay plates was measured using a ViewLux plate reader.
# % is scaled to controls: 0 for no effect and ±100 for the full control effect; potency is read from the fitted curve at half-maximal effect.
# Sequence of Nuclear receptor subfamily 1 group I member 3 (Homo sapiens) (Q14994 whole entry, looked up): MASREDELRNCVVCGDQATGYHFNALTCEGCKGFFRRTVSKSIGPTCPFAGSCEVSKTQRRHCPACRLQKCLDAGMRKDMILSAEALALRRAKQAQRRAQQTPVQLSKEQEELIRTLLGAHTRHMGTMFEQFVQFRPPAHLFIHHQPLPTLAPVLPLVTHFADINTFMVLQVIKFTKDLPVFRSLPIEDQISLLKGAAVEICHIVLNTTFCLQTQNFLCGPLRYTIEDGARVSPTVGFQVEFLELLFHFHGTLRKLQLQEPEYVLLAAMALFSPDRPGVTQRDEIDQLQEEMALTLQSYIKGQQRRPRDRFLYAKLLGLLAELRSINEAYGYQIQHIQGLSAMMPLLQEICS
Structure (SMILES),Potency,"activity, negative = inhibition"
CCCCCCCCCCCCCC[N+](C)(C)Cc1ccccc1,inactive,–
O=c1c(O)c(-c2ccc(O)cc2O)oc2cc(O)cc(O)c12,–,71.4% (inactive)
O=C1c2ccccc2C(=O)N1SC1CCCCC1,68.5 µM (active),–
CC(C)(C)c1ccc(C(O)CCCN2CCC(C(O)(c3ccccc3)c3ccccc3)CC2)cc1 (stereo not given),26.6 µM (active),–
CC(C)(C)CC(C)(C)c1ccc(Nc2ccc(C(C)(C)CC(C)(C)C)cc2)cc1,–,33.1% [at 8.39 µM] (inactive)
CCN(CCN)c1cccc(C)c1,inactive,–
Cc1ccc(N/N=c2\c(=O)cc/c(=N\Nc3ccc(S(=O)(=O)O)cc3)c2=O)c(C)c1,–,6.42% (inactive)
C=CCCC(=O)/C=C/C1C(C)=CCCC1(C)C (stereo not given),–,9.37% (inactive)
CCO[Si](OCC)(OCC)OCC,–,7.81% (inactive)
Nc1ccc(C(=O)O)c(O)c1,–,-6.65% [at 42.5 µM] (inactive)
CCCCCCCCCCCCOC(=O)c1ccc(O)cc1,–,-1.58% (inactive)
O=C(O)CN(CCN(CC(=O)O)CC(=O)O)CC(=O)O,1.94 µM (active),–
Cc1ccc(O)c(O)c1,–,116% (inactive)
Cc1c2ccccc2c(C)c2c1ccc1ccccc12,–,131% (inactive)
CC(C)CCOC(=O)/C=C/c1ccccc1,–,70.2% (inactive)
CN1CCN(Cc2cc(-c3ccc4[nH]c(=O)oc4c3)co2)[C@@H](c2ccc(F)cc2)C1,–,38.5% (inactive)
CC1=CCC(=C(C)C)CC1,–,-1.22% (inactive)
O=S(=O)(O)c1ccccc1/C=C/c1ccc(-c2ccc(/C=C/c3ccccc3S(=O)(=O)O)cc2)cc1,–,2.21% (inactive)
COc1cc2nc(N3CCN(C(=O)c4ccco4)CC3)nc(N)c2cc1OC,–,3.26% [at 19 µM] (inactive)
CCC(CC)(CC(=O)Nc1cccc(/C=C/c2nc(C3CCC3)cs2)c1)C(=O)O,–,208% [at 42.5 µM] (inactive)

Structure (SMILES),Potency,"activity, negative = inhibition"
CN(C)CCN1CCN(c2cccc(Cl)c2)C1=O,–,6.5% [at 42.5 µM] (inactive)
CN(C)[C@@H](CCOc1cccc2ccccc12)c1ccccc1,–,8.07% [at 42.5 µM] (inactive)
C=CC(C)(CCC=C(C)C)OC=O (stereo not given),–,18.7% (inactive)
CC(=O)c1ccc(C(C)=O)cc1,–,30.1% (inactive)
C=C(CC)C(=O)c1ccc(OCC(=O)O)c(Cl)c1Cl,–,-36.8% [at 42.5 µM] (inactive)
CCCCCCCCCCCCOCCOCCOCCOCCOCCOCCOCCOCCOCCO,–,-5.77% [at 42.5 µM] (inactive)
CCC(=O)OC(=O)CC,–,-14.1% (inactive)
CN1CCN2c3ccccc3Cc3ccccc3C2C1 (stereo not given),–,15.5% [at 42.5 µM] (inactive)
CC(C)CCCCCOC(=O)CCS,–,-12.5% (inactive)
O=c1oc2cc(O)ccc2c2oc3cc(O)ccc3c12,–,32.1% (inactive)
C=C(C)c1cccc(C(=C)C)c1,–,1.19% (inactive)
O=C(/C=C/c1ccccc1)OC/C=C/c1ccccc1,–,158% (inactive)
O=C(O)c1cc(=O)c2ccccc2o1,–,-16.8% [at 42.5 µM] (inactive)
C=C(C)C(=O)OCCCCCCCCCC,–,-12.9% (inactive)
CCN(CC)c1ccc2c(-c3ccc(S(=O)(=O)O)cc3S(=O)(=O)[O-])c3ccc(=[N+](CC)CC)cc-3oc2c1,28.2 µM (active),–
Cc1ccc(C(C)C)cc2c(C)ccc1-2,–,25.3% [at 42.5 µM] (inactive)
OCC(F)(F)F,–,-38.9% (inactive)
CC/C=C\CCCCCO,–,-4.9% (inactive)
C#Cc1ccc(-c2ccccc2F)cc1,–,41.1% [at 42.5 µM] (inactive)
COC1=C(OC)C(=O)C(CCCCCCCCCCO)=C(C)C1=O,–,17.5% [at 42.5 µM] (inactive)
